# Bioassay records: PubChem BioAssay, several laboratories
# NFkB transloc inh = blocks IL-1B driven NFkB nuclear translocation in HUVEC cells. actives 0.43% (n = 94,000). HUVEC IL-1B NFkB p65 nuclear translocation imaging. inhibition, % at 2 µM;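 active = inhibition above about 30% together with a positive call from visual inspection of the well image, limit read from the data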;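 note: nuclear over cytoplasmic p65 intensity ratio measured by imaging; 0% = IL-1B stimulated DMSO wells and 100% = unstimulated DMSO wells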
# Cav32 inh = blocks human Cav3.2 T-type calcium channel. B-score at 10 µM. Cav3.2-expressing cells, Fluo-4 calcium fluorescence FDSS; active compounds read low. O95180. actives 4% (n = 100,000);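 active = single-dose well whose peak fluorescence ratio is a statistical outlier from its plate by either plate-standardised score or position-corrected B-score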
# IL1B cytotox = HUVEC cytotoxicity counter-screen, IL-1B stimulated. actives 0.41% (n = 94,000). cell count reduction, % at 2 µM. HUVEC cell count loss, Hoechst imaging;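 active = cell count reduction more than 3 SD above the screen-wide mean, cut at about 70% in these data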;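 note: normalized per plate to untreated control cells as the no-loss baseline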
# IL1B NFkB pot = enhances IL-1B driven NFkB nuclear translocation; HUVEC IL-1B NFkB p65 nuclear translocation imaging; activation, % at 2 µM; actives 0.3% (n = 94,000);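 active = activation above 40%, about the mean plus 3 SD, also judged a hit on visual image review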;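 note: percent activation is computed from the nuclear over cytoplasmic p65 intensity ratio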
# The depositor's hits bear a star; nt = not tested or not shown. Sampled rows, rich in hits. Any-hit rate of the full collection: about 4.4%.
SMILES,NFkB transloc inh,Cav32 inh,IL1B cytotox,IL1B NFkB pot
COc1ccccc1N1CCN(CC(=O)c2c(C)[nH]c3cc(C)ccc23)CC1,4,-4.2*,14,-4
CCCC(C(=O)NCc1ccco1)N(C(=O)CNS(=O)(=O)c1ccc(Cl)cc1)C1CCCC1 (stereo not drawn),8,-8.4*,-4,-8
COc1cccc2c1C(=O)c1c(O)c3c(c(O)c1C2=O)C[C@@](O)(C(=O)CO)C[C@@H]3O[C@H]1C[C@H](N)[C@H](O)[C@H](C)O1,nt,-5.7*,nt,nt
CCOc1cccc(C(=O)NC2CCCCC2)c1,-20,2.3,-23,20
Cc1ccc2c(c1)N(CCC(=O)NCC1COc3ccccc3O1)C(=O)CO2 (stereo not drawn),8,-2.8,-5,-8
O=C(CSc1nnc(Cn2nnc3ccccc32)o1)Nc1cccc(Cl)c1,11,0.32,0,-11
C=CCNc1sc(C(=O)c2ccc(Br)s2)c(N)c1C#N,12,-3.8,0,-12
CN(C)CCC[C@@]1(c2ccc(F)cc2)OCc2cc(C#N)ccc21,nt,0.042,nt,nt
Cc1ccc([N+](=O)[O-])cc1NC(=O)CN(C(=O)c1ccc(Cl)cc1)C1CCCCC1,-5,-9.4*,-3,5
CCCCC(=O)Nc1nc(C)c(C(C)=O)s1,0,-2.1,11,0
COc1ccc(/C(C#N)=C/c2c(-c3ccc(Cl)cc3)nc3c(C)cccn23)cc1,-29,-5.8*,-4,29
CCOC(=O)c1cc2n(c1/N=C/N(C)C)-c1ccccc1C2=O,-4,-3.9*,-15,4
N#Cc1ccc(-c2ccc(F)cc2)nc1Sc1ccc(F)cc1,-8,-0.69,42,8
C=CCn1c(SCC(=O)N2CC(=O)Nc3ccccc32)nc2scc(-c3cccs3)c2c1=O,-17,-7.2*,-35,17
COC(=O)c1sccc1-c1ccc(C(=O)Nc2cccc(Cl)c2)o1,3,-1.8,-8,-3
CN(NS(=O)(=O)c1ccccc1)c1nc2ccccc2nc1C(F)(F)F,8,-4.2*,16,-8
Cc1ccc(S(=O)(=O)/N=C2/NC(=O)/C(=C\c3ccco3)S2)cc1,-3,nt,-21,3
O=C(CSc1nc(-c2ccc(F)cc2)cs1)N1CCc2ccccc21,-11,-0.081,-6,11
O=C1CC(O)(c2ccccc2)C(c2ccccc2)=C1c1ccccc1 (stereo not drawn),4,-5*,14,-4
CCC(C)[C@H](NC(=O)OC(C)(C)C)C(=O)N/N=C/c1cccc2nccnc12 (stereo partly drawn),-14,2.1,6,14
CN1C(C(=O)NCc2ccc(OC(F)(F)F)cc2)CC2Cn3c(nc4cc(Cl)c(Cl)cc43)C21 (stereo not drawn),nt,-2.9,nt,nt
Cc1ccc(C(=O)C2C(c3ccc(-c4ccccc4[N+](=O)[O-])o3)NC(=O)NC2(O)C(F)(F)F)cc1 (stereo not drawn),1,-7.1*,nt,nt
CCOC(=O)c1ccccc1NC(=O)CSc1nnc(COc2ccccc2C)n1C,0,-4.6*,0,0
Cc1ccc(S(=O)(=O)N(CC(=O)NCCSCc2ccco2)c2cc(C)ccc2C)cc1,-12,-6.7*,15,12
C=CCOC(=O)C1=C[C@@H](c2coc3ccccc3c2=O)C[C@@H](OCc2ccc(CO)cc2)O1,nt,-0.62,nt,nt
SMILES,NFkB transloc inh,Cav32 inh,IL1B cytotox,IL1B NFkB pot
CCC(C)C(=O)Nc1nnc(-c2cccs2)s1 (stereo not drawn),-17,-1.4,8,17
Cc1c(Br)c([N+](=O)[O-])nn1CC(=O)NCc1cccnc1,nt,-0.16,nt,nt
COc1ccccc1C(c1nnnn1CCc1ccccc1)N1CCCCCC1 (stereo not drawn),-10,-9*,-60,10
CCCn1c(CN(Cc2ccccc2)Cc2ccccc2)nc2c1c(=O)n(C)c(=O)n2C,nt,-4.4*,nt,nt
COc1ccc(/C=C2\CCc3ccccc3C2=O)cc1Cn1nc(C)c(Br)c1C,-21,nt,-37,21
CN(C)c1nc(SCc2ccccc2)nc(N2CCOCC2)n1,19,-1.8,4,-19
Oc1c(Cl)cc(Cl)cc1C=Nc1ccc2c(c1)OCCO2,1,-9*,5,-1
CCCn1c(=S)[nH]c2cc(C(=O)N3CCCC(C(=O)OCC)C3)ccc2c1=O (stereo not drawn),-3,-2.9,-45,5
CCCCOCCCNC(=O)COc1ccccc1,-7,0.45,4,7
CC(=O)Nc1ccc(NC(=O)Cn2cnc3c(cnn3C(C)(C)C)c2=O)cc1,1,-0.1,37,-1
O=C(OCn1ncc(Br)c(Br)c1=O)c1ccccc1Cl,65*,0.21,44,-88
CCO[C@H]1OC(C(N)=O)=C[C@@H](C(C)(C)C)[C@@H]1CCCO,nt,1.1,nt,nt
COc1cccc(CNS(=O)(=O)c2cn(C)cn2)c1,-10,nt,-2,10
CCCCNC(=O)CN(c1cccc(Br)c1)S(C)(=O)=O,1,0.74,-17,-1
O=c1c2ccccc2nc(-c2ccco2)n1Cc1ccccc1,-7,-0.2,28,7
Cc1cccc(NS(=O)(=O)c2ccc(C3CCCCC3)cc2)c1,-7,-4.5*,-67,7
CCCCCCC1CCC(C(=O)NC(CCSC)C(=O)NC(C(=O)OC)C(C)C)CC1 (stereo not drawn),-21,-6.8*,5,21
COc1ccc(-n2c(Cc3cccn3C)nnc2SCC(=O)Nc2cccc(OC)c2)cc1,-8,-4.2*,-10,8
CCOC(=O)c1nnn(-c2nonc2N)c1CN(CC)c1ccccc1,0,-4.8*,-43,0
COc1ccc(-n2c(Cc3cccn3C)nnc2SCC(=O)Nc2ccccc2C)cc1,4,-6.4*,-3,-4
CCOC(=O)Cc1csc(SCC(=O)Nc2cc(Cl)ccc2Oc2ccccc2)n1,-3,-5.6*,-12,3
O=S(=O)(Nc1ccc2c(c1)OCCO2)c1ccc2oc3ccccc3c2c1,-6,-5.9*,-42,5
CCN(CC)c1nc2ccccc2nc1C(C#N)C(=O)NCCCOC (stereo not drawn),-5,-2.5,2,5
Cc1nn(Cc2ccc(Cl)cc2)c(C)c1NC(=O)c1c(-c2ccccc2)noc1C,15,-2.5,8,-15
CC(C)c1ccccc1NC(=S)NN(Cc1ccccc1)c1ccccc1,15,-6.9*,-13,-15
SMILES,NFkB transloc inh,Cav32 inh,IL1B cytotox,IL1B NFkB pot
CCOC(=O)C1CCCN(Cc2cc(Br)c(OC)cc2OC)C1 (stereo not drawn),98*,0.31,84*,-98
COc1ccc(CNCCC(c2ccc(OC(C)C)cc2)C(C)C)cc1OC (stereo not drawn),7,-3.7*,12,-7
Cc1cc(C(=O)CSc2nnc(-c3cccs3)o2)c(C)n1-c1ccccc1,nt,-5.1*,nt,nt
COc1ccc(Oc2c(-c3ccc(O)cc3O)n[nH]c2C)cc1,-8,-8.8*,-37,8
Cc1cc(C)cc(N(CC(=O)N2CCN(c3ccccc3)CC2)S(=O)(=O)c2c(C)noc2C)c1,4,-2.1,9,-4
COc1ccc(N(Cc2ccccc2)C(=O)c2ccccc2[N+](=O)[O-])cc1,-32,-3.9,6,31
O=C(CN(Cc1ccc2c(c1)OCO2)C(=O)CSc1nc2ccccc2o1)NC1CCCCC1,9,-3.9*,-42,-9
CC(C)(C)C1CCC2(CC1)C(C#N)=C(SCC(=O)NC1CCCCC1)NC(=O)C2C#N (stereo not drawn),7,-4.2*,16,-7
CCc1[nH]nc2c1C(c1cccnc1)C(C#N)=C(N)O2 (stereo not drawn),-43,0.034,-115,43*
CC(Nc1ccccc1)c1cc(Cl)ccc1O (stereo not drawn),91*,-7.1*,89*,-91
O=S(=O)(NCCSc1ccc(Cl)cc1)c1ccc(F)cc1,-6,-7.7*,-14,6
O=C(CCN1C(=O)c2ccccc2C1=O)N1CCN(Cc2ccccc2)CC1,-17,1.4,-8,17
COc1ccc(NC(C)c2cc(Cl)ccc2O)cc1 (stereo not drawn),8,nt,-12,-8
